The text below walks through data of PubChem BioAssay (Tox21).

Experiment [1] in a line: qHTS assay to identify small molecule antagonists of the estrogen related receptor (ERR) signaling pathway from Tox21 library - cell viability counter screen (AID 1224834). Note: nearly all actives have a fitted effect of over 30% in size. The procedure, abridged: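 Seeded ERR cells were rested 6 h at 37 C/5% CO2 before compounds, positive and negative controls or DMSO were added. Incubation continued for 17.5 h, and viability was then quantified by CellTiter-Fluor fluorescence.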

The target of experiment [2] is Luciferin 4-monooxygenase (Photinus pyralis) (UniProt P08659). The experiment in a line: qHTS assay to identify small molecule inhibitors of firefly luciferase (AID 1224835). Note: nearly all actives have a fitted effect of over 25% in size. Note: potency is the fitted concentration of half-maximal effect. The procedure, abridged:
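Quantitative HTS format; KM concentrations of both substrates. Purified P. pyralis FLuc activity quantified from luminescence images.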

The nature of experiment [3]: qHTS assay to identify small molecule agonists of the constitutive androstane receptor (CAR) signaling pathway - cell viability counter screen (AID 1224836). Note: nearly all actives have a fitted effect of over 45% in size. Summed up:
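Multiplexed viability check: HepG2-CYP2B6-hCAR cells, 15-point compound dosing, 0.75 uM PK11195 final, 23 h at 37 C, CellTiter-Fluor fluorescence.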
For orientation: qHTS replaces the single test concentration by a dilution series.

A short description of experiment [4]: qHTS assay to identify small molecule antagonists of the constitutive androstane receptor (CAR) signaling pathway - cell viability counter screen (AID 1224837). Note: nearly all actives have a fitted effect of over 45% in size. Summed up: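 To flag cytotoxic false antagonists, HepG2 hCAR/CYP2B6-2.2kb cells were treated 23 hr with 15-concentration compound series and 50 nM CITCO at 37 C/5% CO2; CellTiter-Fluor fluorescence was the measured end point.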

A short description of experiment [5]: qHTS assay to identify small molecule antagonists of the estrogen related receptor signaling pathway with the pleiotropic PPARgamma coactivator (PGC) from Tox21 10K library - cell viability counter screen (AID 1224840; active = well fitted cell-killing curve with a large enough effect in the repeat runs, not every such curve was filed as active; note: nearly all actives have a fitted effect of over 40% in size). Summed up: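 Seeded PGC/ERR cells (2,000/well, 6 h, 37 C/5% CO2) get compound by pin tool; 17.5 h incubation at 37 C; CellTiter-Fluor added, 30 min, fluorescence measured.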

Experiment [6] has as its target Thyrotropin receptor (Homo sapiens) (UniProt P16473). Put plainly: qHTS assay to identify small molecule agonists of the thyroid stimulating hormone receptor (TSHR) signaling pathway (AID 1224843; calls by dose curve; note: nearly all actives have a fitted effect of over 45% in size). The procedure, abridged: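 Compounds are titrated over 15 concentrations, in triplicate, onto TSHR-HEK293 cells seeded at 800/well. Plates sit 30 min at room temperature before cAMP-d2 and anti-cAMP cryptate are added; signal is read after a further hour.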

Experiment [7] in a line: qHTS assay to identify small molecule agonists of the hypoxia (HIF-1) signaling pathway - cell viability counter screen (AID 1224844; calls by dose curve; note: nearly all actives have a fitted effect of over 50% in size). The procedure, abridged:
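HRE-bla ME-180; 0.5% dFBS; cpd 17 h, 37C, 5% CO2; CellTiter-Glo lum., 30 min RT, post-FRET read, same wells.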

A short description of experiment [8]: qHTS assay to identify small molecule agonists of H2AX (AID 1224845; active = well fitted activation curve with a large enough effect in the signal ratio in the repeat runs, not every such curve was filed as active; the % refers to the signal ratio). The procedure, abridged: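 Wild-type CHO-K1 cells plated overnight, then exposed 3 hr at 37C to compounds at 15 concentrations (0.76% DMSO). Lysed, then HTRF anti-pH2AX(S139)-cryptate/anti-H2AX-d2 detection after 24 hr at room temperature; emissions 665 and 620 nm.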
The nature of experiment [9]: qHTS assay to identify small molecule agonists of H2AX - cell viability counter screen (AID 1224847; calls by dose curve; note: top concentration of the series differs between compounds; nearly all actives have a fitted effect of over 30% in size). Summed up: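 After overnight plating of 1000 CHO-K1 cells per well, a 15-concentration compound series was applied for 3 hr at 37C. Luminescence from CellTiter-Glo, read following 30 min at room temperature, reflected cell viability.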
Experiment [10] can be described thus: qHTS RealTime-Glo MT Cell Viability Assay in HepG2 cells - 24 hour (AID 1224867). Note: nearly all actives have a fitted effect of over 50% in size. Summed up: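 Real-time, nonlytic viability: 600 HepG2 cells/well mixed with NanoLuc enzyme plus prosubstrate; 5 h settle, compound (DMSO) added by pintool; luminescence monitored over 40 h at 37 C.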
The nature of experiment [11]: qHTS RealTime-Glo MT Cell Viability Assay in HEK293 cells - 32 hour (AID 1224868). Note: top concentration of the series differs between compounds; nearly all actives have a fitted effect of over 50% in size. The procedure, abridged: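 Cells + reagent dispensed (600 cells/well, HEK293) → 5 h at 37 C/5% CO2 → 23 nL compound in DMSO pinned → 40 h at 37 C → luminescence read at 0, 8, 16, 24, 32, 40 h.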
Experiment [12] is described as follows: A CellTox Green Cytotoxicity Assay to monitor cytotoxicity in HEK293 cells - 0 hour (AID 1224869). Note: nearly all actives have a fitted effect of over 50% in size. The procedure, abridged: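 Tox21 screen in HEK293: membrane-impermeant cyanine dye fluoresces on binding dead-cell DNA; compound pinned 5 h post-seeding, plates held at 37 C, signal read repeatedly through 40 h.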
Experiment [13] is described as follows: qHTS RealTime-Glo MT Cell Viability Assay in HepG2 cells - 40 hour (AID 1224870). Note: nearly all actives have a fitted effect of over 50% in size. Summed up: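 HepG2 cells mixed with RealTime-Glo MT reagents (NanoLuc plus cell-permeant prosubstrate) were seeded at 600 cells/well, incubated 5 h at 37 C/5% CO2, then pinned with compounds in DMSO; nonlytic luminescence tracked viability during 40 h treatment.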
The target of experiment [14] is Nuclear receptor subfamily 1 group I member 3 (Homo sapiens) (UniProt Q14994). Put plainly: qHTS assay to identify small molecule antagonists of the constitutive androstane receptor (CAR) signaling pathway (AID 1224838).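 Note: HepG2 cells stably expressing hCAR with CYP2B6 luciferase reporter stimulated by CITCO; nearly all actives have a fitted effect of over 40% in size.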 The procedure, abridged:
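Human hepatoma HepG2 cells expressing hCAR and a CYP2B6 promoter (2.2 kb) luciferase construct; compound titration (15 points) with 50 nM CITCO final, 24 h at 37 C/5% CO2; luminescence via ONE-Glo after 30 min at room temperature.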

A short description of experiment [15]: qHTS assay to identify small molecule agonists of the hypoxia (HIF-1) signaling pathway (AID 1224846; active = well fitted activation curve with a large enough effect in the signal ratio in the repeat runs, not every such curve was filed as active; the % refers to the signal ratio). Summed up:
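Reporter induction in HRE-bla ME-180 cells is taken as agonism: cells sit 5 hrs after plating, receive compounds or DMSO only, incubate 17 hrs at 37C under 5% CO2, and are loaded with CCF4-AM for beta-lactamase FRET measurement.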

Experiment [16] can be described thus: qHTS assay to identify small molecule antagonists of the estrogen related receptor signaling pathway with the pleiotropic PPARgamma coactivator (PGC) from Tox21 10K library (AID 1224841; call rule not given here). Summed up:
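Test chemicals dissolved in DMSO were applied to pre-incubated (6 h) PGC/ERR cells at 2,000 cells/well for an 18 h, 37 C treatment; reporter luminescence was then read using One-Glo.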

A short description of experiment [17]: qHTS assay to identify small molecule agonists of the estrogen related receptor signaling pathway with the pleiotropic PPARgamma coactivator (PGC) from Tox21 10K library (AID 1224842). Note: nearly all actives have a fitted effect of over 15% in size. The procedure, abridged:
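PGC/ERR reporter cells (NTP line) were seeded 2,000 per well, rested 6 h at 37 C/5% CO2, then pin-dosed with compounds in DMSO for 18 h at 37 C; luciferase read by One-Glo luminescence after 30 min at room temperature.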

Experiment [18] is described as follows: qHTS assay to identify small molecule antagonists of the estrogen related receptor (ERR) signaling pathway from Tox21 library (AID 1224848). Note: nearly all actives have a fitted effect of over 50% in size. Summed up:
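First, 2,000 ERR cells per well were plated and held 6 h at 37 C/5% CO2. Next, compounds in DMSO were pinned in and left 18 h at 37 C. Finally, ONE-Glo was added and luminescence read after 30 min at room temperature.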

Experiment [19] in a line: qHTS assay to identify small molecule agonists of the estrogen related receptor (ERR) signaling pathway from Tox21 library (AID 1224849; calls by dose curve; note: nearly all actives have a fitted effect of over 15% in size). As to conditions: ERR reporter cell line, ONE-Glo luciferase, 18 h. Summed up:
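Tox21 compounds tested for ERR agonism in an NTP reporter cell line: 18 h treatment at 37 C, then ONE-Glo luminescence.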

In experiment [20] the target is Nuclear receptor subfamily 1 group I member 3 (Homo sapiens) (UniProt Q14994). The experiment in a line: qHTS assay to identify small molecule agonists of the constitutive androstane receptor (CAR) signaling pathway (AID 1224839).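 Note: HepG2 cells stably carrying human CAR and a CYP2B6 luciferase reporter; nearly all actives have a fitted effect of over 15% in size.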 The procedure, abridged: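 Using human hepatoma HepG2 cells engineered with hCAR and a CYP2B6-2.2kb reporter, 15-concentration compound series were incubated 24 h alongside PK11195 at 0.75 uM final, with luminescence quantified afterwards.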
Chain of Nuclear receptor subfamily 1 group I member 3 (Homo sapiens) (Q14994 whole entry, looked up): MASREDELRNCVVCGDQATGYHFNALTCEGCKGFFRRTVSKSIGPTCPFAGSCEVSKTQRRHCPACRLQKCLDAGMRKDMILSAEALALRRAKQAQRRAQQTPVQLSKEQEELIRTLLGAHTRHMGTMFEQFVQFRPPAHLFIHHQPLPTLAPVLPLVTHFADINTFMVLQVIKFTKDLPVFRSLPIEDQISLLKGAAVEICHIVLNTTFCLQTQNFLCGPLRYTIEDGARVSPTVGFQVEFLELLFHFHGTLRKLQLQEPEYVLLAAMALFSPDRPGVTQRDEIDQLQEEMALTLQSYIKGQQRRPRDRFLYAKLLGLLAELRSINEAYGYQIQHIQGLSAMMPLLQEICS

The structures appear in SMILES notation. Where “and” joins values, the source holds several entries; their conditions need not be identical. Equal values may be shown once. A number with no mark means an inactive call. Records with an inconclusive call do not appear. Calls of active or inactive are those of the source. Unless noted, calls come from the whole dose curve; as a rule, active = well fitted curve in the direction sought with a large enough effect in the repeat runs; inconclusive = weak or mixed curves; inactive = no such curve, though single readings can be large; an effect the other way counts as inactive or inconclusive.
% is set by controls: 0 for no effect and ±100 for the full control effect.

Chain of Luciferin 4-monooxygenase (Photinus pyralis) (P08659 whole entry, looked up): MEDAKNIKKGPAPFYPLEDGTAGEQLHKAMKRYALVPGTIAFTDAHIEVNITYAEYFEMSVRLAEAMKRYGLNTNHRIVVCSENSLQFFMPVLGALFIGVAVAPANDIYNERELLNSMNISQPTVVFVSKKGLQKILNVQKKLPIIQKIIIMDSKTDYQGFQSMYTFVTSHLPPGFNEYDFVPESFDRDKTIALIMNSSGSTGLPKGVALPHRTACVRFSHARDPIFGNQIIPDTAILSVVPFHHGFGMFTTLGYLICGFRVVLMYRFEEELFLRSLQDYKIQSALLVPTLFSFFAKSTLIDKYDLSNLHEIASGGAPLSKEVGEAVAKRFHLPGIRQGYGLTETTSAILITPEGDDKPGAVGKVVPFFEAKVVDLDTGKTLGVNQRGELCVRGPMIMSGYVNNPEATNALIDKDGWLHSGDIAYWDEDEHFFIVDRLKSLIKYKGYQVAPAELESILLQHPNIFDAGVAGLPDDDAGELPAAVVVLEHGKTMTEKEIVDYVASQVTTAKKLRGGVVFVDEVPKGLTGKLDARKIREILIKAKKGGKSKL
Chain of Thyrotropin receptor (Homo sapiens) (P16473 whole entry, looked up): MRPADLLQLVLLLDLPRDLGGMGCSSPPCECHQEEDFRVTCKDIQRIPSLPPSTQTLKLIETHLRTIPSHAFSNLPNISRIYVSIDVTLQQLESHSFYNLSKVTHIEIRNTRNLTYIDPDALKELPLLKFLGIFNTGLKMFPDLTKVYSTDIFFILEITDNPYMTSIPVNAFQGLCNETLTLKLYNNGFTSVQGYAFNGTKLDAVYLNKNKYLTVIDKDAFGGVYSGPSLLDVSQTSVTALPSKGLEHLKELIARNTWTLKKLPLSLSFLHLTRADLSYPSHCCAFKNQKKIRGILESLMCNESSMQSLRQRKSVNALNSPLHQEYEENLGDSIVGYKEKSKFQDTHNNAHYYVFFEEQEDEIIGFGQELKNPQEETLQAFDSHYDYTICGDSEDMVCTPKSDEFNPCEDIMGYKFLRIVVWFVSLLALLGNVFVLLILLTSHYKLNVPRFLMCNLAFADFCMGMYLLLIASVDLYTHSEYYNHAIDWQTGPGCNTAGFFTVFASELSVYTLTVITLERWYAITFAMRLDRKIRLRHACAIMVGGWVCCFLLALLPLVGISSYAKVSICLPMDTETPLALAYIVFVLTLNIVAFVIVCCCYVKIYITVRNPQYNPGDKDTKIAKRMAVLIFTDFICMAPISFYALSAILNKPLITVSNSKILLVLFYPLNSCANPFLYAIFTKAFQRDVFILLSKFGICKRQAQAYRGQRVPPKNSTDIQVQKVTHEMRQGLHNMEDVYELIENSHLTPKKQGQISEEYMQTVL

On to `CC(C)[N+](C)(CCOC(=O)C1c2ccccc2Oc2ccccc21)C(C)C`, for which the Potency result in [1], in [2], in [3], in experiment [4], in experiment [5] and in experiment [6] was “inactive” throughout. Moreover, the Potency entry in experiment [7], in experiment [8], in experiment [9], in experiment [10], in experiment [11] and in experiment [12] was “inactive” each time. The Potency result in experiment [13] is “inactive”.
Take `CCCOCCO`: the Potency result in experiment [1], in [2], in experiment [3], in experiment [4], in experiment [14] and in experiment [5] was “inactive” throughout. Besides, the Potency result in [6], in experiment [7], in [8], in [9], in [10] and in experiment [11] was “inactive” throughout. For the same compound, the Potency entry in [12] and in [13] was “inactive” each time. The compound was classed as inactive in [15].
With `C=CC(C)(O)CCC=C(C)C` (stereo not drawn), the Potency entry in [1], in [2], in experiment [3], in experiment [4], in experiment [14] and in experiment [5] was “inactive” throughout. The Potency result in [6], in experiment [7], in experiment [8], in experiment [9], in [10] and in experiment [11] was “inactive” each time. Besides, the Potency result in [12] and in [13] was “inactive” in each case. The call in experiment [15] was inactive.
As to `CC[C@]12CCCN3CCc4c(n(c5ccccc45)[C@@](O)(C(=O)OC)C1)[C@@H]32`, the Potency entry in experiment [1], in [2], in experiment [3], in [4], in experiment [5] and in experiment [16] was “inactive” in each case. Further, the Potency entry in experiment [17], in experiment [7], in experiment [8], in experiment [9], in experiment [18] and in [10] was “inactive” in each case. For the same compound, the Potency entry in experiment [11], in experiment [12] and in experiment [13] was “inactive” in each case. The activity change, positive = activation in [19] (at 42.5 µM (top of the series)) was 7.75%; in experiment [19] (at 92.4 µM (top of the series)) it was -6.91%.
`CC1=CC(C)(C)Nc2ccccc21`: the Potency result in experiment [1], in experiment [2], in experiment [3], in experiment [4], in experiment [14] and in experiment [5] was “inactive” throughout. In addition, the Potency result in experiment [16], in experiment [17], in experiment [7], in [8], in experiment [9] and in experiment [18] was “inactive” each time. The Potency result in experiment [10], in [11], in experiment [12] and in experiment [13] was “inactive” in each case. The compound was classed as inactive in experiment [15]. The activity change, positive = activation in [19] (at 92.4 µM (top of the series)) was 1.56% and -18.3%.
Consider `c1ccc2c(c1)ccc1cc3c(ccc4ccccc43)cc12`, for which the Potency result in experiment [1], in [3], in experiment [4], in [5], in experiment [6] and in [7] was “inactive” each time. In addition, the Potency result in experiment [9], in experiment [10], in experiment [11], in [12] and in [13] was “inactive” each time. In experiment [2], the Potency was 788 nM (active) and 250 nM (active). The compound was classed as inactive in [15].
On to `c1ccc2ncccc2c1`, for which the Potency result in experiment [1], in experiment [2], in experiment [3], in experiment [4], in experiment [14] and in experiment [20] was “inactive” in each case. Besides, the Potency entry in [5], in [6], in [7], in experiment [8], in experiment [9] and in [10] was “inactive” throughout. For the same compound, the Potency result in experiment [11], in experiment [12] and in [13] was “inactive” in each case. In addition, in experiment [15], the compound was called inactive.
`Nc1cc([N+](=O)[O-])ccc1C(=O)O`: the Potency result in experiment [1], in experiment [3], in experiment [4], in experiment [14], in [20] and in experiment [5] was “inactive” each time. Moreover, the Potency entry in [6], in experiment [7], in experiment [8], in experiment [9], in [10] and in experiment [11] was “inactive” each time. Also, the Potency entry in experiment [12] and in experiment [13] was “inactive” in each case. For the same compound, the Potency in experiment [2] was 64.6 µM (active) and 35.6 µM (active). Besides, the result in [15] was inactive.
